Source: PubChem
MEKK2mut PB1 HTS: signal of MEK5 binding to mutant human MEKK2 PB1 domain; bead flow cytometry, Alexa488-MEK5 binding to MEKK2 mutant; percent response, % at 10 µM; 290,000 tested, 0.35% active; AID 1530; in the data active = percent response above about 24%, passing the limit was not always enough
MEKK2 WT-MEK5: raises or lowers MEK5 binding to wildtype human MEKK2 PB1 domain; binding response (% of control), % at 10 µM; Q9Y2U5; bead flow cytometry, Alexa488-MEK5 binding to MEKK2 WT; actives lie on both sides; 290,000 tested, 1.1% active; in the data active = binding response below about 67% or above about 130%; inconclusive = no clear call, values can overlap the other calls; inactive = in between
MEKK3 PB1 HTS: MEKK3-MEK5 PB1 interaction, increase or decrease | bead-based flow cytometry, Alexa488-MEK5 binding to MEKK3; actives lie on both sides; 0 = blocked by unlabeled MEK5, 100 = vehicle | binding response (% of control), % at 10 µM | 290,000 tested, 1.4% active | AID 1529;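 active = binding response more than 3 SD above or below the average of its plate-row segment, actives on both sides; inconclusive = wells at one plate position flagged as instrument error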;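 also: Alexa488 bead fluorescence after subtracting the streptavidin-only scavenger bead signal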
UBC13 inh: blocks human UBC13 polyubiquitin chain formation; P61088; TR-FRET; inhibition, % at 20 µM; 330,000 tested, 0.47% active; AID 485273; in the data active = inhibition above about 45%, passing the limit was not always enough; inconclusive = no clear call, values can overlap the other calls
Target sequence (P61088 whole entry, looked up): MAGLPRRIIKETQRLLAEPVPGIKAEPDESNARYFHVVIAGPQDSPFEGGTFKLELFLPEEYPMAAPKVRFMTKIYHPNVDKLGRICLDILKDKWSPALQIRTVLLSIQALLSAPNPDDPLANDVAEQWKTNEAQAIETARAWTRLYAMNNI
ATG4B inh: inhibitors of human ATG4B cysteine protease; inhibition, % at 8.33 µM; Q9Y4P1; 340,000 tested, 0.51% active; ATG4B cleavage of LC3-PLA2, NBD-HPC fluorescence, 1 h; in the data active = inhibition above about 40%
Target sequence (Q9Y4P1 whole entry, looked up): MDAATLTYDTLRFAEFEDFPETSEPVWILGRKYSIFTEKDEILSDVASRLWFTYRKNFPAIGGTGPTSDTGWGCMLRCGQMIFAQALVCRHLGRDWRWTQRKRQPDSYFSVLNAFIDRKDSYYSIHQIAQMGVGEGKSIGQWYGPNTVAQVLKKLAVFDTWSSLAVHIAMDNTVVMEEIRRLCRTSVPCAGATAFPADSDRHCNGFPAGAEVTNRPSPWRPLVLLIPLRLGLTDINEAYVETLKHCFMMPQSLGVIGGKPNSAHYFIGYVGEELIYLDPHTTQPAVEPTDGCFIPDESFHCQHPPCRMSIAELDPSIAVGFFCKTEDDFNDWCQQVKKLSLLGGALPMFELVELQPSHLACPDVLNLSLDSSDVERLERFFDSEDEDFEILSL
PREPL inhibitor: inhibitors of human prolyl oligopeptidase-like enzyme PREPL | Q4J6C6 | recombinant PREPL, fluorescence polarization activity-based probe | inhibition, % at 5.96 µM | 320,000 tested, 0.68% active | AID 2751; in the data active = inhibition above about 43%
MEKK2wt confirm: raises or lowers MEK5 binding to wildtype human MEKK2, retest; 5,900 tested, 2.4% active; binding response (% of control), % at 10 µM; AID 1892; bead flow cytometry, Alexa488-MEK5 binding to MEKK2 WT; actives lie on both sides; shares compounds with MEKK3 PB1 HTS; in the data active = binding response below about 16% or above about 210%; inactive = in between
MEKK2mut-MEK5: signal of MEK5 binding to mutant human MEKK2, retest; shares compounds with MEKK3 PB1 HTS; percent response, % at 10 µM; bead flow cytometry, Alexa488-MEK5 binding to MEKK2 mutant; 5,900 tested, 2% active; in the data active = percent response mostly above about 71%, no sharp cut-off; inactive = mostly below about 38%;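 also: higher means compound restores mutant binding toward wildtype level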
MEKK3-MEK5 inh: MEKK3-MEK5 PB1 inhibition, single concentration confirmation | shares compounds with MEKK3 PB1 HTS | bead flow cytometry, Alexa488-MEK5 binding to MEKK3; hits give low values | binding response (% of control), % at 10 µM | 5,900 tested, 1.8% active | AID 1894;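 active = binding response below 72% of control, or above a set upper limit, though filed actives all read lower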;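 also: lower values mean stronger disruption of MEK5 binding to MEKK3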
Large screens that a line does not name were inactive (follow-up assays come after a bar, where shown); [ ] = remark or other dose. In the library only some 3.1% were active in any assay of this set; here they are far more common.

O=C(O)COc1ccc(/C=N/n2c(COc3ccccc3)nc3ccccc3c2=O)cc1	none
C=C(CN(C)C)C(=O)c1ccc(OC2OC(COC(C)=O)C(OC(C)=O)C(OC(C)=O)C2OC(C)=O)cc1 (stereo unspecified)	none (no result: MEKK2mut PB1 HTS, MEKK2 WT-MEK5, MEKK3 PB1 HTS, UBC13 inh, PREPL inhibitor)
CCCOc1ccc(N2C(=O)CC(N(CCc3ccc(OC)cc3)C(=O)c3ccccc3)C2=O)cc1 (stereo unspecified)	none
COc1ccc(CNC(=O)CSc2nc(SC)ns2)cc1	none
Cc1ccc(-n2c(C)cc(C3N=C(N)Nc4nc5ccccc5n43)c2C)c(C)c1 (stereo unspecified)	MEKK2mut PB1 HTS 28, MEKK2 WT-MEK5 134 | MEKK2wt confirm inactive | MEKK2mut-MEK5 inactive | MEKK3-MEK5 inh inactive
COc1cc(C(=O)OC2CC3CCC2(C)C3(C)C)ccc1OC(C)=O (stereo unspecified)	none
N=c1c2c(-c3ccccc3)c(-c3ccccc3)n(Cc3ccco3)c2ncn1Cc1ccco1	MEKK2mut PB1 HTS 41, MEKK2 WT-MEK5 152 | MEKK2wt confirm inactive | MEKK2mut-MEK5 inactive | MEKK3-MEK5 inh inactive
Cc1cccc(OCC(=O)Nc2ccc3c(c2)OCO3)c1C	MEKK2 WT-MEK5 2.0[inhibitor], MEKK3 PB1 HTS 2.0[inhibitor] | MEKK2wt confirm inactive | MEKK2mut-MEK5 inactive | MEKK3-MEK5 inh inactive
O=C(Nc1cccc2ncccc12)c1ccc(F)cc1	MEKK3 PB1 HTS 132 | MEKK2wt confirm inactive | MEKK2mut-MEK5 inactive | MEKK3-MEK5 inh inactive
CC(=O)Nc1ccc(S(=O)(=O)NCc2ccc3c(c2)cc(C)n3C)cc1	MEKK2 WT-MEK5 50[inhibitor], MEKK3 PB1 HTS 70[inhibitor] | MEKK2wt confirm inactive | MEKK2mut-MEK5 inactive | MEKK3-MEK5 inh inactive
CC(NCc1ccccc1)c1ccccc1O (stereo unspecified)	none
CC1CCCN(CCOc2ccc3ccccc3c2Br)C1 (stereo unspecified)	MEKK2 WT-MEK5 157 | MEKK2wt confirm inactive | MEKK2mut-MEK5 inactive | MEKK3-MEK5 inh inactive
Cc1cccc(-n2c(CNC(=O)c3ccc(S(=O)(=O)N(C)C)cc3)nnc2SCC(=O)Nc2ccc(F)cc2)c1	none
Nc1ccn(C2OC(COP(=O)(O)O)C(O)C2O)c(=O)n1 (stereo unspecified)	none (no result: MEKK2mut PB1 HTS, MEKK2 WT-MEK5, MEKK3 PB1 HTS, UBC13 inh, PREPL inhibitor)
Cc1ccc2nc(N(CCCN(C)C)C(=O)c3cc(-c4cccs4)nc4ccccc34)sc2c1	MEKK2mut PB1 HTS 73, MEKK2 WT-MEK5 228 | MEKK2wt confirm inactive | MEKK2mut-MEK5 inactive | MEKK3-MEK5 inh inactive
CC1=NNC(=O)C1CC(=O)N/N=C/C=C/c1ccccc1 (stereo unspecified)	none
Cc1cccc2sc(N(CCN(C)C)C(=O)c3cc(Cl)sc3Cl)nc12	none
O=C(COc1ccc(C(=O)NCCN2CCOCC2)cc1)Nc1cccc(C(F)(F)F)c1	none (no result: MEKK2mut PB1 HTS, MEKK2 WT-MEK5, MEKK3 PB1 HTS)
CC1=CC2=NC(=O)/C(=C\c3ccc(OC(=O)c4ccco4)cc3)C(=N)N2O1	none
Cc1ccc(Cn2cnc3ccccc32)cc1C	MEKK3 PB1 HTS 74[inhibitor] | MEKK2wt confirm inactive | MEKK2mut-MEK5 inactive | MEKK3-MEK5 inh inactive
Cc1[nH]nc(C(F)(F)F)c1N=NN1CCOCC1	none (no result: MEKK2mut PB1 HTS, MEKK2 WT-MEK5, MEKK3 PB1 HTS, UBC13 inh, PREPL inhibitor)
COc1cccc(OC)c1-c1nn2c(-c3cc(-c4ccccc4)n[nH]3)nnc2s1	MEKK3 PB1 HTS 78[inhibitor] | MEKK2wt confirm inactive | MEKK2mut-MEK5 inactive | MEKK3-MEK5 inh 48
O=C(CCc1nc2ccccc2c(=O)[nH]1)N1CCN(S(=O)(=O)c2cccc(F)c2)CC1	none
COc1ccccc1C(=O)NCCCn1cc(Br)c(C)n1	MEKK2 WT-MEK5 138 | MEKK2wt confirm inactive | MEKK2mut-MEK5 inactive | MEKK3-MEK5 inh inactive
CC(=O)Nc1ccc(S(=O)(=O)NCc2ccc(C)cc2)cc1	MEKK3 PB1 HTS 126 | MEKK2wt confirm inactive | MEKK2mut-MEK5 inactive | MEKK3-MEK5 inh inactive
CN(C)CCCN(C(=O)c1sc2ccccc2c1Cl)c1nc2c(F)cccc2s1	MEKK2mut PB1 HTS 139, MEKK2 WT-MEK5 325 | MEKK2wt confirm inactive | MEKK2mut-MEK5 inactive | MEKK3-MEK5 inh inactive
COc1ccccc1N1CCN(C(=O)CSc2ncnc3scc(-c4ccccc4)c23)CC1	MEKK3 PB1 HTS 148 | MEKK2wt confirm inactive | MEKK2mut-MEK5 inactive | MEKK3-MEK5 inh inactive
C(=N\Nc1nc2ccccc2[nH]1)/c1ccccc1	none
Cc1ccc(Cn2cccc2C2=NC(C)CO2)cc1 (stereo unspecified)	MEKK3 PB1 HTS 125 | MEKK2wt confirm inactive | MEKK2mut-MEK5 inactive | MEKK3-MEK5 inh inactive
Cc1[nH]n(-c2ccccc2)c(=O)c1/C=N/NC(=O)COc1ccccc1[N+](=O)[O-]	MEKK3 PB1 HTS 158 | MEKK2wt confirm inactive | MEKK2mut-MEK5 inactive | MEKK3-MEK5 inh inactive
CCC(C(=O)NC(C)(C)C)N(C(=O)Cn1nnc(-c2ccccc2F)n1)c1cnc2ccccc2c1 (stereo unspecified)	MEKK3 PB1 HTS 128 | MEKK2wt confirm inactive | MEKK2mut-MEK5 inactive | MEKK3-MEK5 inh inactive
CCOCc1nnc(NC(=O)c2c(OC)cccc2OC)s1	MEKK2 WT-MEK5 137 | MEKK2wt confirm inactive | MEKK2mut-MEK5 inactive | MEKK3-MEK5 inh inactive
O=C(N/N=C/c1cccc([N+](=O)[O-])c1)c1nc2ccccc2c(=O)[nH]1	none
Cc1ccccc1OCC(=O)NCc1ccccc1	none
CC(Sc1nc2ccccc2s1)C(=O)c1c(N)n(C)c(=O)n(C)c1=O (stereo unspecified)	none
N#CCc1nc2n(n1)Cc1ccccc1-2	MEKK2 WT-MEK5 136, MEKK3 PB1 HTS 124 (no result: MEKK2mut PB1 HTS) | MEKK2wt confirm inactive | MEKK2mut-MEK5 inactive | MEKK3-MEK5 inh inactive
CCOC(=O)c1sc2nc(CSc3ccccc3)nc(NCCN(C)C)c2c1C	MEKK2 WT-MEK5 176 | MEKK2wt confirm inactive | MEKK2mut-MEK5 inactive | MEKK3-MEK5 inh inactive
CC(C)CC(=O)N=C1SC2CS(=O)(=O)CC2N1Cc1ccccc1Cl (stereo unspecified)	none
O=C(NNC1=NCCN1Cc1ccccc1)c1cccc(C(F)(F)F)c1	MEKK3 PB1 HTS 128 | MEKK2wt confirm inactive | MEKK2mut-MEK5 inactive | MEKK3-MEK5 inh inactive
Cc1csc2c(N3CCN(C(=O)c4ccc(C(C)(C)C)cc4)CC3)ncnc12	MEKK3 PB1 HTS 131 | MEKK2wt confirm inactive | MEKK2mut-MEK5 inactive | MEKK3-MEK5 inh inactive
CC1CCC(NC(=O)c2cccc(S(=O)(=O)N3CCN(c4ccc(F)cc4)CC3)c2)CC1 (stereo unspecified)	none (no result: MEKK2mut PB1 HTS, MEKK2 WT-MEK5, MEKK3 PB1 HTS)
O=C(Cc1ccc2c(c1)CCCC2)Nc1ccccc1Br	MEKK3 PB1 HTS 43[inhibitor] | MEKK2wt confirm inactive | MEKK2mut-MEK5 inactive | MEKK3-MEK5 inh inactive
Cn1cccc1-c1cc(C(=O)N/N=C/c2ccccc2Cl)[nH]n1	none
CN1CCN(C2=C(NS(=O)(=O)c3cccs3)C(=O)c3ccccc3C2=O)CC1	none
Cn1/c(=N/NC(=O)c2ccccc2F)sc2ccccc21	none
CCCNS(=O)(=O)c1ccc(OCC(=O)N2CCOCC2)cc1	MEKK3 PB1 HTS 69[inhibitor] | MEKK2wt confirm inactive | MEKK2mut-MEK5 inactive | MEKK3-MEK5 inh inactive
